The campaign covered roughly 52,000 compounds. About 1,700 (3.3%) were called active. The list comes from a sample in which actives are over-represented; it also holds similar structures and randomly drawn compounds. A number with no mark means an inactive call. No stated cut-off is given here; in the data, active means survival mostly below about 52% (no sharp cut-off); inactive means mostly above about 56%.
Test system: Wild type
Assay: growth inhibition of S. aureus wild type versus tarO mutant, primary screen, teichoic acid synthesis inhibitors, RN4220, OD600 (AID 463173)
Settings: S. aureus RN4220 wild type/DeltatarO growth, OD600, 18 h, hits give low values, screened at 18.75 µg/mL (by protocol)

Structure (SMILES)	survival
Cc1cccc(NC(=O)COC(=O)CCCC2=NS(=O)(=O)c3ccccc3N2)c1	-4% (active)
Cc1cccc(CNC(=O)c2ccc3c(c2)N(C)C(=O)C2CCCCN32)c1 (configuration not stated)	-3% (active)
COc1ccc(S(=O)(=O)Nc2ccc(-c3cn4c(C)csc4n3)cc2)cc1	78%
Cc1ccc(-c2nc3ccccn3c2Nc2ccc3c(c2)OCCO3)o1	62%
O=C(c1ccc2c(Cl)c3c(nc2c1)CCCC3)N1CCN(c2cccc(Cl)c2)CC1	62%
N#Cc1ccccc1Cn1c(SCC(=O)NCc2ccccc2)nc2ccccc21	75%
COc1ccc(CC(=O)N(Cc2nc(-c3ccc(C)cc3)no2)C(C)C)cc1	33%
CC(=O)NC1N=C(C)N(c2ccccc2)C1=O (configuration not stated)	101%
O=C(NC1CCCCC1)c1cccnc1Nc1ccccc1F	113%
CC1CCN(S(=O)(=O)c2ccc3c(ccc(=O)n3CC(=O)NCc3ccc(Cl)cc3)c2)CC1	59%
Cc1ccc(Nc2c(-c3cc(Br)ccc3F)nc3cc(C)ccn23)cc1	0% (active)
O=C(CSc1nnc(NC(=O)C2CC2)s1)Nc1ccccc1F	108%
O=C(C1CCN(S(=O)(=O)c2cccs2)CC1)N1CCN(c2ccccc2F)CC1	142%
CCOC(=O)C1C(=O)N(C(=O)c2cncc(Br)c2)CC1c1ccccc1 (configuration not stated)	112%
COC(=O)c1scc(-c2ccc(C)cc2)c1S(=O)(=O)N1CCN(c2ccc(F)cc2)CC1	-6% (active)
CCOc1ccc(NC(=O)C2CCN(S(=O)(=O)c3c(C)noc3/C=C/c3ccco3)CC2)cc1	73%
COc1ccc(NC(=O)CCS(=O)(=O)c2nc(-c3cccs3)cc(C(F)(F)F)n2)cc1OC	100%
CC1CCN(S(=O)(=O)c2ccc3c(c2)N(CC(=O)N2CCN(c4ccccc4)CC2)C(=O)CO3)CC1	87%
O=C(CN(C1CCCCC1)S(=O)(=O)c1ccccc1)N1CCCCC1	101%

Structure (SMILES)	survival
CCN(CC)C(=O)Cn1c(SCC(=O)Nc2ccc(C)c(C)c2)nc2ccccc21	133%
COc1cccc(C(=O)Nc2ccc(C(=O)OCc3cc(=O)n4nc(C5CC5)sc4n3)cc2)c1	63%
CC(C)(C)n1nnnc1C(c1ccc2ncccc2c1)N1CCc2ccccc21 (configuration not stated)	111%
O=C(Cn1cnc2nc3c(cc2c1=O)CCCC3)N1CCN(c2ccccc2)CC1	69%
CCOC(=O)CN(Cc1ccccc1)C(C(=O)NC1CCCCC1)c1ccc(OC)cc1 (configuration not stated)	20%
CC(C)Cn1c(=O)c2ccccc2n2c(CCC(=O)N3CCN(c4ccccc4)CC3)nnc12	127%
Cc1ccccc1OCC(=O)OCc1cc(=O)n2ccsc2n1	82%
COc1ccc(C(=O)Nc2ccc(C(=O)OCc3cc(=O)n4nc(C5CC5)sc4n3)cc2)cc1	-3% (active)
CCOc1ccc(S(=O)(=O)Nc2ccc3oc4c(c3c2)CC(C)CC4)cc1 (configuration not stated)	60%
O=S(=O)(NCCc1csc2nc(-c3ccccc3)nn12)c1cccs1	81%
COc1ccc(CNC(=O)CCCn2ccc3cc(S(=O)(=O)N4CCCC4)ccc32)cc1	75%
Cc1cccc(Cc2c(C)nc3nc(SCc4ccccc4Cl)nn3c2C)c1	-5% (active)
CCn1cc(C(=O)Nc2cccc(Cl)c2)c2cc(OC)c(OC)cc2c1=O	76%
Cc1ccc(C)c(C(=O)CSc2nc(-c3ccccc3)nc3c2CCCC3)c1	6% (active)
COc1cc(NC(=O)Cn2c(-c3ccccc3)cc(C(C)=O)c2C)cc(OC)c1	92%
CN(C)CCn1c2c(c(SCC(=O)Nc3ccc(F)cc3F)nc1=O)CCC2	83%
Cc1ccc2nc(/C(C#N)=C/c3ccc(-c4ccc(F)cc4F)o3)[nH]c2c1	26%
COc1cccc(CNC(=O)c2cc(S(=O)(=O)N3CCCCCC3)cn2C)c1	85%
Cc1ccc(CN2CCC(CNC(=O)Nc3cccc(Cl)c3C)C2)cc1 (configuration not stated)	88%

Structure (SMILES)	survival
COC(=O)c1cc(S(=O)(=O)NCC2CCN(Cc3cccc(F)c3)CC2)c[nH]1	90%
CCOC(=O)Cc1ccc(NC(=O)N(C(C)C)C2CCN(C(C)=O)CC2)cc1	85%
CCOC(=O)C1CCCN(S(=O)(=O)c2ccc3[nH]c(=O)oc3c2)C1 (configuration not stated)	88%
Cc1cc(C)n(-c2nc3cc(Cl)ccc3nc2N2CCN(c3ccccc3F)CC2)n1	68%
COc1cccc(NC(=O)CSc2ncc3c(n2)-c2ccc(Cl)cc2N(C)S3(=O)=O)c1	10% (active)
CC(C)CN(CCCNC(=O)c1cc(=O)[nH]c2ccc(S(=O)(=O)N3CCCCCC3)cc12)CC(C)C	68%
Cc1oc2ncnc(N3CCOCC3)c2c1C(=O)NCc1ccc(Cl)cc1	73%
O=C(c1cccs1)c1cn(CCOc2ccccc2Cl)c2ccccc12	80%
Cc1ccc(OC(=O)c2cc(-c3ccc4c(c3)OCCO4)on2)c(C)c1	-6% (active)
Cc1ccc(C)c(CNC(=O)c2ccc3c(c2)nc2n3CCOC2)c1	63%
CCc1ccc(S(=O)(=O)c2nnn3c2nc(N(CC)Cc2ccccc2)c2cc(Cl)ccc23)cc1	92%
Cc1ccc(NS(=O)(=O)c2ccc(-c3cc(C)no3)cc2)c(C)c1	101%
CN(C)c1ccc(C(CNS(=O)(=O)c2ccc(Cl)cc2)N2CCOCC2)cc1 (configuration not stated)	10% (active)
Cc1csc2nc(COC(=O)c3ccc(F)cc3)cc(=O)n12	81%
COc1cccc2cc(-c3nc(Nc4cccc(C)c4C)sc3C)c(=O)oc12	65%
COCCc1nn2c(=O)cc(COC(=O)c3ccccc3C)nc2s1	-6% (active)
COc1ccc(OC)c(-c2cc(C(=O)NC(C)c3ccccc3)no2)c1 (configuration not stated)	-12% (active)
CCOc1ccccc1NC(=O)CCn1nc(C)c(S(=O)(=O)N2CCCCC2)c1C	76%
CCOc1ccc(NC(=O)CN2CCN(CC(=O)Nc3ccc(N(CC)CC)cc3)CC2)cc1	80%
